Bioassay records deposited in PubChem by Broad Institute.
Compounds with a hit are over-represented: about 2.1% of the library has one in this group of screens.
YB-1 expression: YB-1 expression inhibition. 0.37% of 30,000 active. delta delta Cp (YB-1 minus CDIP) (no concentration beside the values). U2OS, qRT-PCR YB-1 vs CDIP delta delta Cp, 16 h; active compounds read high; zero = DMSO, each unit about twofold;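 active = delta delta Cp rounded down to an integer at or above 3, about 3 SD of DMSO wells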;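 note: higher means less YB-1 transcript or more CDIP transcript relative to DMSO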
ROS inducer: cancer cell ROS induction | U2OS ROS induction, H2DCF-DA fluorescence | ROS induction (% of piperlongumine), % at 10 µM | 2% of 46,000 active | AID 624156; in the data active = ROS induction above about 79%, passing the limit was not always enough;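 note: 0% = DMSO vehicle median and 100% = reference compound median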
Numbers without * were called inactive; ? = inconclusive; . = no result given.

SMILES	YB-1 expression	ROS inducer
Cc1ccc(S[C@]2(C(=O)NCC(F)(F)F)CC(=O)N(C3CCCCC3)[C@@H]2c2ccc(CO)cc2I)cc1	0.19	18.9
COc1ccc(CSc2nnc(CSc3cccs3)n2C)cc1	-0.54	87.3*
CCCNC(=O)c1cnn(-c2ccccc2)c1-n1cccc1	.	17.5
C[C@@H]1CCCCO[C@H](CN(C)CC2CCCCC2)[C@@H](C)CN([C@H](C)CO)C(=O)c2cc(NS(=O)(=O)c3ccccc3)ccc2O1	-0.612	119.0*
Cc1csc(NC(=O)CSc2nc(C34CC5CC(CC(C5)C3)C4)ccc2C#N)n1	0.696	1.4
O=C1O[C@@H](c2ccccc2)[C@@H](c2ccccc2)N2[C@@H](c3ccccc3OCCO)[C@]3(C(=O)Nc4ccc(C#CCCO)cc43)[C@@H](C(=O)N3CCCCCCC3)[C@H]12	-0.11	220.7*
O=C(NN1C(=O)/C(=C\c2cccnc2)SC1=S)c1ccccc1	0.0374	78.6*
C[C@@H]1CN([C@@H](C)CO)C(=O)Cc2cc(NS(=O)(=O)c3ccccc3)ccc2O[C@@H]1CN(C)S(=O)(=O)c1ccc(F)cc1	0.0694	13.9
COc1ccc(C(=S)N2CCCCC2)cc1OC	.	-6.8
Cc1cc(=O)oc2c3c(ccc12)O/C(=C/C=C/c1ccccc1)C3=O	.	58.9
Cc1ccc(S(=O)(=O)Nc2ccccc2/C(O)=C(/C#N)c2nc3ccccc3n2C)cc1	0.049	55.1
COc1cc2c(cc1NC(=O)c1ccccc1)oc1ccccc12	.	-1.2
CC(C)C(=O)N1CCCCCC1	.	-6.5
O=C(Nc1ccccc1)Nc1ccc(S(=O)(=O)Nc2ccc(F)cc2)cc1	.	2.2
O=C(O)CC1(CC(=O)Nc2ccc(Cl)cc2)CCCC1	.	-8.6
C[C@H]1CN([C@@H](C)CO)C(=O)Cc2cc(NS(=O)(=O)c3cn(C)cn3)ccc2O[C@H]1CN(C)C(=O)Nc1cccc2ccccc12	-0.542	121.1*
CCn1c(C(=O)NC2CCCCCC2)cc2oc3ccccc3c21	.	10.1
COC(=O)c1cc(S(=O)(=O)/C=C/c2ccccc2)c(Cl)cc1Cl	.	120.8*
COc1ccc(NC(=O)Nc2cccc3c2O[C@@H](CN(C)Cc2ccc(Cl)c(Cl)c2)[C@H](C)CN([C@@H](C)CO)C3=O)cc1	-0.136	95.8*
C[C@@H]1CCCCO[C@@H](CN(C)C(=O)CCCN(C)C)[C@@H](C)CN([C@H](C)CO)C(=O)c2cc(NC(=O)c3ccccc3)ccc2O1	9.57*	13.4
COc1ccccc1CNC(=O)c1ccc2nc3c(cc2c1)CCS3	.	-3.8
Cc1c(Cl)cccc1NC(=O)c1ccc(N2C(=O)c3ccccc3C2=O)cc1	.	-10.0
COC(=O)CNC(c1ccccc1)c1cc(Br)ccc1NC(=O)c1ccccc1Cl (stereo not given)	.	97.1*
Nc1ncnc2c1cnn2-c1ccccc1	3.88*	34.8
O=S(=O)(NCC1CCN(Cc2cccc(OCCO)c2)CC1)c1ccc(Cl)c(Cl)c1	0.405	122.6*
SMILES	YB-1 expression	ROS inducer
O=C(NCc1ccccc1)c1cc2c(s1)CS(=O)(=O)C2	.	-3.7
Cc1ccc(-c2nn(CCC(=O)O)cc2/C=C2\SC(N)=NC2=O)cc1	.	0.8
CCc1ccc(N2C(=O)CC(Sc3ccccn3)C2=O)cc1 (stereo not given)	.	15.2
Cc1ccc(-n2nnc3c(SCC(=O)N4CCCC4)ncnc32)cc1	.	134.1*
CC1CCCCN1CCNc1ccc2nnc(-c3ccc(F)cc3)n2n1 (stereo not given)	.	42.6
O=C(COc1ccc2ccccc2c1Br)NC1CCCCC1	.	-0.8
COc1cc2c(cc1OC)C(C)N(C(=O)CN1C(=O)CCc3ccccc31)CC2 (stereo not given)	.	-12.7
OCCCNc1ncnc2scc(-c3ccccc3)c12	.	2.5
CC1(C)O[C@@H]2[C@H](O1)[C@@H](CO)O[C@H]2n1cnc2c(N)ncnc21	-0.361	84.7*
C[C@@H]1CN([C@@H](C)CO)C(=O)Cc2cc(NC(=O)Cc3cn(C)c4ccccc34)ccc2O[C@@H]1CN(C)Cc1ccc(-c2ccccc2)cc1	0.262	85.4*
COc1ccc(C#Cc2ccc3c(c2)[C@]2(C(=O)N3)[C@H](c3ccccc3OCCO)N3[C@H](c4ccccc4)[C@H](c4ccccc4)OC(=O)[C@H]3[C@@H]2C(=O)N2CCN(c3ncccn3)CC2)cc1	-0.0134	18.5
Cc1cc(/C=C2/C(=N)N3C=CSC3=NC2=O)c(C)n1-c1ccccc1	.	219.8*
C[C@H]1CN([C@@H](C)CO)C(=O)c2cc(NS(C)(=O)=O)ccc2O[C@H]1CN(C)S(=O)(=O)c1ccccc1	0.0173	-3.5
Cc1ccc2nc3c(c(C(=O)O)c2c1)CC(C(C)(C)C)CC3 (stereo not given)	.	-15.4
O=C1c2ccccc2NC(c2ccccc2)N1N=C1CCCCCC1 (stereo not given)	-0.938	95.8*
C[C@H](CO)N1C[C@H](C)[C@H](CN(C)Cc2ccc(C(=O)O)cc2)Oc2ccc(NC(=O)Cc3cn(C)c4ccccc34)cc2C1=O	0.245	-5.1
COCCOC(=O)N1C(=O)[C@@]2(c3ccccc31)[C@H](c1ccccc1OCCO)N1[C@H](c3ccccc3)[C@H](c3ccccc3)OC(=O)[C@H]1[C@@H]2C(=O)N1CCN(c2ncccn2)CC1	-0.0646	111.3*
Cc1ccc(/C=C/c2onc3c(=O)[nH]nc(C)c23)cc1	.	118.8*
Cc1ccc(S[C@]2(C(=O)NCCCN(C)C)CC(=O)N(C3CCCCC3)[C@@H]2c2ccc(CO)cc2I)cc1	-0.051	6.2
O=C(NC1CCCC1)C1CCN(c2nc3ccccc3n3cccc23)CC1	.	-3.4
CC(C)S(=O)(=O)c1cscc1NC(=O)c1ccc(-c2cc(C(F)(F)F)nn2C)s1	-0.139	19.8
CC(=O)OCC(=O)[C@@]1(O)[C@H](C)C[C@H]2[C@@H]3CCC4=CC(=O)C=C[C@]4(C)[C@@]3(F)[C@@H](O)C[C@@]21C	0.233	8.7
Cc1ccc(S(=O)(=O)Nc2cccc3c2O[C@@H](CN(C)Cc2ccc(Oc4ccccc4)cc2)[C@@H](C)CN([C@H](C)CO)C3=O)cc1	0.202	54.4
O=C(c1cccnc1)N1CCN(C(c2ccccc2)c2ccccc2)CC1	.	7.2
CC(C)(C)C(=O)NCc1cn2ccsc2n1	.	19.6
SMILES	YB-1 expression	ROS inducer
O=C(O)CN1C(=O)c2cc(Cl)c(Cl)cc2C1=O	.	-0.6
Cc1ccccc1N1C(=O)NC(=O)/C(=C\c2cn(CC(=O)N3CCOCC3)c3ccccc23)C1=O	.	117.0*
O=C(CCCCC(=O)N/N=C/c1c(F)c(F)c(F)c(F)c1F)NO	0.636	145.0*
CC(=O)OCC1=C[C@@H](O)[C@@H]2C=CO[C@@H](OC3OC(CO)C(O)C(O)C3O)[C@H]12 (stereo not given in full)	2.32	-10.1
O=C(c1cnc2c(c1)COc1ccccc1-2)c1cc(Cl)ccc1O	.	5.5
C[C@H](CO)N1C[C@H](C)[C@H](CN(C)C(=O)Nc2cccc3ccccc23)Oc2ncc(-c3cccc(F)c3)cc2C1=O	-0.271	60.4
CCCN(C(=O)Cc1noc2ccc(C)cc12)c1ccc(F)cc1	.	19.1
CN(C(=O)C(Cl)Cl)c1ccc(OC(=O)c2ccco2)cc1	3.72*	-4.8
CCOC(=O)c1c(NC(=O)c2nc3nc(C)cc(C(F)F)n3n2)sc2c1CCCC2	.	165.5*
COc1ccc([Si](C)(C)[C@@H]2[C@@H](CCO)O[C@]3(C(=O)N(Cc4ccccc4)c4ccc(N5C(=O)c6cccc7cccc5c67)cc43)[C@H]2C)cc1	-0.181	?
